Bioassay records from PubChem BioAssay.
Sampled rows, rich in hits. Any-hit rate of the full collection: about 12%.
HP1b chromo inh: HTS for Inhibitors of HP1-beta Chromodomain Interactions with Methylated Histone Tails; Chromobox protein homolog 1 (Homo sapiens), P83916; AlphaScreen HP1-beta / biotin-H3K9me3 peptide binding; Potency, µM (series often up to 114 µM), for the others: at the top dose activity change, negative = inhibition, hits mostly inhibitors; 390,000 compounds, 0.56% hits; AID 540317, 2011; also: nearly all actives have a fitted effect of over 70% in size
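HP1-beta protein (50 nM final) preincubated 30 min at room temperature with biotinylated H3(1-18)K9me3 peptide (50 nM) in PBS pH 7.4, 0.01% Tween-20, then compound added for 30 min. AlphaScreen streptavidin donor/nickel chelate acceptor beads (10 ug/mL final), 30 min dark, luminescence read.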
BAZ2B block: qHTS Assay for Inhibitors of BAZ2B. Bromodomain adjacent to zinc finger domain protein 2B (Homo sapiens), Q9UIF8. AlphaScreen BAZ2B-H3K14Ac peptide displacement. Potency, µM (highest dose often 114 µM), inactives show at the top dose activity change, negative = inhibition, usual class: inhibitors. 360,000 compounds, 4.4% hits. AID 504333, 2011; also: % is scaled to controls: 0 for no effect and ±100 for the full control effect; nearly all actives have a fitted effect of over 60% in size
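Complex of BAZ2B and biotin-H3K14Ac (50 nM apiece) forms over 30 min at RT, then faces library compounds up to 110 uM for another 30 min; AlphaScreen beads added, 20 min dark incubation, luminescence read.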
JMJD2A Tudor inh: qHTS Assay for Inhibitors of JMJD2A-Tudor Domain | 390,000 compounds, 4.4% hits | AlphaScreen JMJD2A-Tudor / H3K4me3 peptide binding | AID 504339, 2011 | Lysine-specific demethylase 4A (Homo sapiens), O75164 | Potency, µM (titrated, usually from 114 µM), for inactives: top-dose activity change, negative = inhibition, hits mostly inhibitors; also: % is scaled to controls: 0 for no effect and ±100 for the full control effect; nearly all actives have a fitted effect of over 50% in size
G9a inh: qHTS Assay for Inhibitors of Histone Lysine Methyltransferase G9a | Histone-lysine N-methyltransferase EHMT2 (Homo sapiens), Q96KQ7 | G9a H3K9 monomethylation, AlphaScreen, 2 h | Potency, µM (top dose mostly 102 µM), for inactives: at the top dose activity, negative = inhibition, usual class: inhibitors | 350,000 compounds, 8.8% hits | AID 504332, 2011; also: % is scaled to controls: 0 for no effect and ±100 for the full control effect; nearly all actives have a fitted effect of over 75% in size
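G9a (20 nM) was preincubated 15 min with compound, then reacted 2 h at room temperature with 500 nM biotin-H3K9 peptide and 20 µM SAM. Monomethyl-H3K9 detected by AlphaScreen using anti-H3K9me1 antibody.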
Sfp inh: qHTS Assay for Inhibitors of Bacillus subtilis Sfp phosphopantetheinyl transferase (PPTase) | Biochemical Sfp PPTase activity, qHTS | Potency, µM, without a hit: largest response in the series, negative = inhibition, usual class: inhibitors | 310,000 compounds, 3.5% hits;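 also: the enzyme is Sfp with the accession as filed and its product quenches rhodamine fluorescence; 0% = enzyme reaction without inhibitor and -100% = no enzyme wells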
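Sfp 15 nM + cpd, 15 min RT; start w/ rhodamine-CoA 5 uM, BHQ-2-YbbR 12.5 uM (final); 50 mM Hepes pH 7.6, 10 mM MgCl2, 0.01% NP-40, 0.01% BSA; read 525/598 nm at 0 and 30 min.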
Active calls of the source: *; [ ] = remark or other dose. Calls follow the shape of the dose curve; as a rule, active = well fitted curve in the direction sought with a large enough effect; inconclusive = small, poorly fitted or top-dose-only effect, or another doubt; inactive = no such curve, though single readings can be large; an effect the other way counts as inactive or inconclusive. Potency is read from the fitted curve at half-maximal effect.

Screening Cc1c(NC(=O)c2cccc(NC(=O)COc3ccccc3C#N)c2)c(=O)n(-c2ccccc2)n1C returned HP1b chromo inh 17%, BAZ2B block 5%, JMJD2A Tudor inh -2% and G9a inh inconclusive.
Cc1ccc(-c2n[nH]c(=S)n2/N=C/C=C\c2ccccc2[N+](=O)[O-])cc1 was read as HP1b chromo inh -7%, BAZ2B block inconclusive, JMJD2A Tudor inh inconclusive, G9a inh inconclusive and Sfp inh -25%.
Cc1nnc(N/N=C/c2ccccc2O)n1N was read as HP1b chromo inh 38%, BAZ2B block 40µM*, JMJD2A Tudor inh inconclusive, G9a inh -6% and Sfp inh 18%.
Screening C=CCOC(=O)C1=C(C)Nc2ncnn2C1c1cc(Br)ccc1F (centres undefined) returned HP1b chromo inh 23%, BAZ2B block 3%, JMJD2A Tudor inh -13%, G9a inh -28%[0.0925 µM] and Sfp inh 5%.
O=C(c1ccc(OC2CCN(Cc3ccccc3O)CC2)cc1)N1CCCCC1 was read as HP1b chromo inh 12%, BAZ2B block 0%, JMJD2A Tudor inh -14%, G9a inh inconclusive and Sfp inh 13%.
O=[N+]([O-])c1ccc(Cl)cc1NCCCN1CCOCC1 was read as HP1b chromo inh 8%, BAZ2B block -23%, JMJD2A Tudor inh -30%, G9a inh -17%[59 µM] and Sfp inh 8%.
`Nc1ccc(C(=O)N2CCCC2)cc1` gave HP1b chromo inh 67%, BAZ2B block -3%, JMJD2A Tudor inh -8%[57.1 µM], G9a inh -1%[59 µM] and Sfp inh 6%.
For CC(C)(C)OC(=O)N/N=C\c1cccnc1 the results were HP1b chromo inh 3%, BAZ2B block -31%, JMJD2A Tudor inh -15%[11.4 µM], G9a inh 1.3µM* and Sfp inh 12%.
Screening CCCCn1c(N)c(N(CCC(C)C)C(=O)CSc2nncn2-c2ccccc2)c(=O)[nH]c1=O returned HP1b chromo inh 30%, BAZ2B block inconclusive, JMJD2A Tudor inh -2% and G9a inh 7.9µM*.
`C[C@@]1(C(NS(=O)(=O)c2cccc3cccnc23)c2ccc(-c3ccccc3)cc2)C[C@H]1C1CCCCC1` (some centres undefined) gave Sfp inh 24%.
COc1ccccc1-n1nnnc1SCC(=O)Nc1oc(C)c2c(C)n[nH]c(=O)c12 was read as HP1b chromo inh 45%, BAZ2B block -6%, JMJD2A Tudor inh -15% and G9a inh 11µM*.
`COc1cc(/C=N/N2CCN(Cc3ccccc3)CC2)cc(OC)c1OC(C)=O` gave HP1b chromo inh -8%, BAZ2B block inconclusive, JMJD2A Tudor inh inconclusive, G9a inh 50µM* and Sfp inh 1%.
`C[C@H]1COC(=O)[C@H](Cc2ccccc2)NC(=O)[C@@H](C)COC(=O)[C@H](Cc2ccccc2)NC1=O` gave Sfp inh 7%.
For CCn1c(=O)cc(OCC(=O)N(C)c2ccc(OC)cc2)c2ccccc21 the results were HP1b chromo inh 16%, BAZ2B block 89µM*, JMJD2A Tudor inh -10% and G9a inh -13%[59 µM].
CC(CCc1ccccc1)NC(=O)COC(=O)c1ccccc1O (centres undefined) was read as HP1b chromo inh 49%, BAZ2B block 6%, JMJD2A Tudor inh -3%, G9a inh -28% and Sfp inh 4%.
CC(=O)N1CC=CC1(C)C(=O)O (centres undefined) was read as HP1b chromo inh 28%, BAZ2B block -4%, JMJD2A Tudor inh -11%, G9a inh 50µM* and Sfp inh 26%.
For O=C(O)c1ccccc1NC(=O)c1cc2ccccc2oc1=O the results were HP1b chromo inh 35%, BAZ2B block -17%, JMJD2A Tudor inh 0%, G9a inh 50µM* and Sfp inh inconclusive.
`O=S(=O)(c1ccc2ccccc2c1)N1CCCCCC1` gave HP1b chromo inh 115%, BAZ2B block -4%, JMJD2A Tudor inh -4%[11.4 µM] and Sfp inh inconclusive.
Screening CCOC(=O)CC(NC(=O)Cn1nnc(-c2ccccc2F)n1)c1ccc(OC)cc1 (centres undefined) returned HP1b chromo inh 1%, BAZ2B block 3%, JMJD2A Tudor inh inconclusive, G9a inh 0% and Sfp inh 3%.
